According to the supplement of paper PMC9262897, “Low-cost anti-mycobacterial drug discovery using engineered E. coli” (Nature Communications, 2022):
Where a name gives a salt, the structure may show the parent alone. ± gives the standard deviation of the averaged measurements.

Columns and labels:
Experiment in all cases: growth (OD600 after 10 h); higher = more growth (less inhibition)
[1] = system: E. coli TESEC Alr+ wild-type control; settings: compound 0.1 mM; raw OD600 reference: median of DMSO wells 0.241, cell-free background 0.041
Procedure: (§1)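 TESEC Mtb Alr E. coli, or the Alr+ wild-type control, in 384-well plates with Prestwick library compounds at 0.1 mM and 1% DMSO, across arabinose induction levels of 1E3 to 1E7 nM. Growth is read as OD600 after 10 h at 37 °C in triplicate biological replicates.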

[2] = system: E. coli TESEC Mtb Alr; settings: compound 0.1 mM
Procedure: as §1

[3] = system: E. coli TESEC Mtb Asd; settings: compound 0.1 mM
Procedure: (§2)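 TESEC E. coli strains in which the native enzyme is deleted and replaced by arabinose-inducible Mtb Asd, DapB, CysH or TrpD, each grown in its selective medium. Strains were screened against the Prestwick library at 0.1 mM and 1% DMSO in 384-well format at low and high arabinose induction. Growth is read as OD600 after 10 h in triplicate.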

[4] = system: E. coli TESEC Mtb DapB; settings: compound 0.1 mM
Procedure: as §2

[5] = system: E. coli TESEC Alr+ wild-type control; settings: compound 0.1 mM; raw OD600 reference: median of DMSO wells 0.49, cell-free background 0.052
Procedure: (§3)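 TESEC Mtb Alr E. coli (ΔaraC ΔtolC ΔentC Δalr ΔdadX, arabinose-inducible Mtb Alr) or the Alr+ wild-type control strain, grown in defined M9-fructose medium without D-alanine in 96-well plates with Prestwick library compounds at 0.1 mM and 1% DMSO. Low Alr induction is 0.1 µM arabinose and high induction is 10 mM arabinose.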

[6] = system: E. coli TESEC Mtb Alr; settings: compound 0.1 mM; remark: listed apart in the source
Procedure: as §3

[7] = arabinose 1000 nM, raw OD600 reference: median of DMSO wells 0.294, cell-free background 0.041
[8] = arabinose 10000 nM, raw OD600 reference: median of DMSO wells 0.264, cell-free background 0.041
[9] = arabinose 100000 nM, raw OD600 reference: median of DMSO wells 0.201, cell-free background 0.041
[10] = arabinose 1000000 nM, raw OD600 reference: median of DMSO wells 0.193, cell-free background 0.041
[11] = arabinose 10000000 nM, raw OD600 reference: median of DMSO wells 0.146, cell-free background 0.041
[12] = arabinose induction (level): High, raw OD600 reference: median of DMSO wells 0.331, cell-free background 0.041
[13] = arabinose induction (level): Low, raw OD600 reference: median of DMSO wells 0.417, cell-free background 0.041
[14] = arabinose induction (level): High, raw OD600 reference: median of DMSO wells […], cell-free background 0.041
[15] = arabinose induction (level): Low, raw OD600 reference: median of DMSO wells 0.227, cell-free background 0.041
[16] = arabinose 100 nM, raw OD600 reference: median of DMSO wells 0.413, cell-free background 0.052
[17] = arabinose 10000000 nM, raw OD600 reference: median of DMSO wells […], cell-free background 0.052

## CCOC(=O)[C@@](C)(N)Cc1ccc(O)c(O)c1 [Methyldopate hydrochloride]
[1]
  growth: 0.106 ± 0.0036
[2]; [7]
  growth: 0.159 ± 0.008
[2]; [8]
  growth: 0.185 ± 0.011
[2]; [9]
  growth: 0.116 ± 0.0072
[2]; [10]
  growth: 0.0901 ± 0.0019
[2]; [11]
  growth: 0.116 ± 0.0018
[3]; [12]
  growth: 0.163 ± 0.024
[3]; [13]
  growth: 0.276 ± 0.13
[4]; [14]
  growth: 0.155 ± 0.01
[4]; [15]
  growth: 0.152 ± 0.016
[5]
  growth: 0.469 ± 0.013
[6]; [16]
  growth: 0.405 ± 0.021
[6]; [17]
  growth: 0.339 ± 0.022

## CN(Cc1cnc2nc(N)nc(N)c2n1)c1ccc(C(=O)N[C@@H](CCC(=O)O)C(=O)O)cc1 [Methotrexate]
[1]
  growth: 0.225 ± 0.0067
[2]; [7]
  growth: 0.285 ± 0.011
[2]; [8]
  growth: 0.244 ± 0.013
[2]; [9]
  growth: 0.195 ± 0.011
[2]; [10]
  growth: 0.155 ± 0.0048
[2]; [11]
  growth: 0.144 ± 0.002
[3]; [12]
  growth: 0.24 ± 0.055
[3]; [13]
  growth: 0.359 ± 0.022
[4]; [14]
  growth: 0.2 ± 0.0058
[4]; [15]
  growth: 0.254 ± 0.022
[5]
  growth: 0.102 ± 0.0015
[6]; [16]
  growth: 0.277 ± 0.14
[6]; [17]
  growth: 0.126 ± 0.0066

## CN(C)C(=N)NC(=N)N [Metformin hydrochloride]
[1]
  growth: 0.253 ± 0.0099
[2]; [7]
  growth: 0.281 ± 0.026
[2]; [8]
  growth: 0.258 ± 0.0057
[2]; [9]
  growth: 0.238 ± 0.03
[2]; [10]
  growth: 0.178 ± 0.0068
[2]; [11]
  growth: 0.145 ± 0.0029
[3]; [12]
  growth: 0.372 ± 0.032
[3]; [13]
  growth: 0.404 ± 0.032
[4]; [14]
  growth: 0.218 ± 0.037
[4]; [15]
  growth: 0.235 ± 0.043
[5]
  growth: 0.447 ± 0.052
[6]; [16]
  growth: 0.404 ± 0.015
[6]; [17]
  growth: 0.349 ± 0.032

## CC(C)NC[C@H](O)COc1cccc2ccccc12 [(S)-propranolol hydrochloride]
[1]
  growth: 0.202 ± 0.0096
[2]; [7]
  growth: 0.263 ± 0.011
[2]; [8]
  growth: 0.295 ± 0.0058
[2]; [9]
  growth: 0.18 ± 0.016
[2]; [10]
  growth: 0.191 ± 0.014
[2]; [11]
  growth: 0.149 ± 0.0089
[3]; [12]
  growth: 0.279 ± 0.071
[3]; [13]
  growth: 0.308 ± 0.043
[4]; [14]
  growth: 0.173 ± 0.025
[4]; [15]
  growth: 0.231 ± 0.051
[5]
  growth: 0.497 ± 0.031
[6]; [16]
  growth: 0.424 ± 0.0079
[6]; [17]
  growth: 0.332 ± 0.016

## CC(=O)CC(c1ccccc1)c1c(O)c2ccccc2oc1=O (centres undefined) [Warfarin]
[1]
  growth: 0.251 ± 0.012
[2]; [7]
  growth: 0.273 ± 0.007
[2]; [8]
  growth: 0.2271 ± 0.0011
[2]; [9]
  growth: 0.139 ± 0.0062
[2]; [10]
  growth: 0.15 ± 0.0059
[2]; [11]
  growth: 0.126 ± 0.0063
[3]; [12]
  growth: 0.351 ± 0.065
[3]; [13]
  growth: 0.391 ± 0.072
[4]; [14]
  growth: 0.2 ± 0.011
[4]; [15]
  growth: 0.231 ± 0.021
[5]
  growth: 0.492 ± 0.081
[6]; [16]
  growth: 0.39 ± 0.0054
[6]; [17]
  growth: 0.342 ± 0.012

## Nc1ccc(C(=O)NCC(=O)O)cc1 [Aminohippuric acid]
[1]
  growth: 0.246 ± 0.011
[2]; [7]
  growth: 0.297 ± 0.018
[2]; [8]
  growth: 0.2604 ± 0.0024
[2]; [9]
  growth: 0.186 ± 0.022
[2]; [10]
  growth: 0.189 ± 0.006
[2]; [11]
  growth: 0.138 ± 0.0027
[3]; [12]
  growth: 0.372 ± 0.047
[3]; [13]
  growth: 0.464 ± 0.01
[4]; [14]
  growth: 0.208 ± 0.0093
[4]; [15]
  growth: 0.234 ± 0.0072
[5]
  growth: 0.6256 ± 0.0055
[6]; [16]
  growth: 0.408 ± 0.015
[6]; [17]
  growth: 0.3487 ± 0.0013

## CC(=O)[C@@]12O[C@](C)(c3ccccc3)O[C@@H]1C[C@H]1[C@@H]3CCC4=CC(=O)CC[C@]4(C)[C@H]3CC[C@@]12C [Algestone acetophenide]
[1]
  growth: 0.232 ± 0.0045
[2]; [7]
  growth: 0.323 ± 0.053
[2]; [8]
  growth: 0.265 ± 0.029
[2]; [9]
  growth: 0.173 ± 0.031
[2]; [10]
  growth: 0.115 ± 0.0061
[2]; [11]
  growth: 0.211 ± 0.0087
[3]; [12]
  growth: 0.231 ± 0.0044
[3]; [13]
  growth: 0.278 ± 0.038
[4]; [14]
  growth: 0.15 ± 0.015
[4]; [15]
  growth: 0.171 ± 0.0092
[5]
  growth: 0.381 ± 0.016
[6]; [16]
  growth: 0.413 ± 0.011
[6]; [17]
  growth: 0.117 ± 0.013

## CCCCCNC(=N)N/N=C/c1c[nH]c2ccc(OC)cc12 [Tegaserod maleate]
[1]
  growth: 0.0464 ± 0.0039
[2]; [7]
  growth: 0.047 ± 0.0021
[2]; [8]
  growth: 0.0443 ± 0.00086
[2]; [9]
  growth: 0.0455 ± 0.0016
[2]; [10]
  growth: 0.0451 ± 0.0011
[2]; [11]
  growth: 0.0474 ± 0.0038
[3]; [12]
  growth: 0.0504 ± 0.0014
[3]; [13]
  growth: 0.0483 ± 0.0011
[4]; [14]
  growth: 0.0474 ± 0.0015
[4]; [15]
  growth: 0.0486 ± 0.0013
[5]
  growth: 0.0476 ± 0.00066
[6]; [16]
  growth: 0.0508 ± 0.00065
[6]; [17]
  growth: 0.0554 ± 0.00072

## CC(c1cc2ccccc2s1)N(O)C(N)=O (centres undefined) [Zileuton]
[1]
  growth: 0.229 ± 0.004
[2]; [7]
  growth: 0.295 ± 0.021
[2]; [8]
  growth: 0.254 ± 0.011
[2]; [9]
  growth: 0.223 ± 0.018
[2]; [10]
  growth: 0.183 ± 0.0054
[2]; [11]
  growth: 0.151 ± 0.0028
[3]; [12]
  growth: 0.338 ± 0.022
[3]; [13]
  growth: 0.352 ± 0.012
[4]; [14]
  growth: 0.216 ± 0.029
[4]; [15]
  growth: 0.216 ± 0.017
[5]
  growth: 0.457 ± 0.011
[6]; [16]
  growth: 0.403 ± 0.0065
[6]; [17]
  growth: 0.3407 ± 0.00091

## CCCN(CCC)S(=O)(=O)c1ccc(C(=O)O)cc1 [Probenecid]
[1]
  growth: 0.226 ± 0.0059
[2]; [7]
  growth: 0.254 ± 0.0078
[2]; [8]
  growth: 0.261 ± 0.011
[2]; [9]
  growth: 0.221 ± 0.047
[2]; [10]
  growth: 0.153 ± 0.0022
[2]; [11]
  growth: 0.159 ± 0.0038
[3]; [12]
  growth: 0.346 ± 0.12
[3]; [13]
  growth: 0.371 ± 0.07
[4]; [14]
  growth: 0.232 ± 0.0066
[4]; [15]
  growth: 0.223 ± 0.02
[5]
  growth: 0.49 ± 0.048
[6]; [16]
  growth: 0.4 ± 0.016
[6]; [17]
  growth: 0.267 ± 0.0045

## N=C(N=C(N)N)N1CCOCC1 [Moroxidine hydrochloride]
[1]
  growth: 0.255 ± 0.02
[2]; [7]
  growth: 0.288 ± 0.017
[2]; [8]
  growth: 0.2687 ± 0.0004
[2]; [9]
  growth: 0.225 ± 0.022
[2]; [10]
  growth: 0.186 ± 0.013
[2]; [11]
  growth: 0.152 ± 0.0076
[3]; [12]
  growth: 0.366 ± 0.025
[3]; [13]
  growth: 0.404 ± 0.032
[4]; [14]
  growth: 0.203 ± 0.0065
[4]; [15]
  growth: 0.245 ± 0.053
[5]
  growth: 0.454 ± 0.045
[6]; [16]
  growth: 0.404 ± 0.011
[6]; [17]
  growth: 0.355 ± 0.033

## CCN(CC)C(=O)N1CCN(C)CC1 [Diethylcarbamazine citrate]
[1]
  growth: 0.255 ± 0.0031
[2]; [7]
  growth: 0.274 ± 0.031
[2]; [8]
  growth: 0.275 ± 0.015
[2]; [9]
  growth: 0.196 ± 0.017
[2]; [10]
  growth: 0.191 ± 0.0045
[2]; [11]
  growth: 0.148 ± 0.0047
[3]; [12]
  growth: 0.333 ± 0.092
[3]; [13]
  growth: 0.487 ± 0.02
[4]; [14]
  growth: 0.188 ± 0.0069
[4]; [15]
  growth: 0.226 ± 0.025
[5]
  growth: 0.549 ± 0.066
[6]; [16]
  growth: 0.411 ± 0.0087
[6]; [17]
  growth: 0.33 ± 0.014

## C=CC1=C(C(=O)O)N2C(=O)[C@@H](NC(=O)/C(=N\OCC(=O)O)c3csc(N)n3)[C@H]2SC1 [Cefixime]
[1]
  growth: 0.0395 ± 0.00093
[2]; [7]
  growth: 0.0377 ± 0.0006
[2]; [8]
  growth: 0.0408 ± 0.00017
[2]; [9]
  growth: 0.03693 ± 0.00032
[2]; [10]
  growth: 0.0407 ± 0.00045
[2]; [11]
  growth: 0.04003 ± 0.00021
[3]; [12]
  growth: 0.0679 ± 0.013
[3]; [13]
  growth: 0.048 ± 0.004
[4]; [14]
  growth: 0.0696 ± 0.022
[4]; [15]
  growth: 0.0479 ± 0.0042
[5]
  growth: 0.0448 ± 0.00017
[6]; [16]
  growth: 0.0456 ± 0.00035
[6]; [17]
  growth: 0.054 ± 0.001
